Compound activity deposited in PubChem BioAssay by several laboratories.
Rows were chosen to be rich in hits. Some 1.1% of all compounds tested hit in one or more screens of this group.
IDE cell inh: human IDE inhibitors in live cells, primary screen, fluorescence polarization, HEK cells, FAbetaB substrate; Insulin-degrading enzyme (Homo sapiens), P14735; inhibition, % at 5.59 µM; AID 434962, 2010; FAbetaB cleavage; hit rate 0.41% among 320,000;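 active = percent inhibition above the average of all tested compounds plus 3 SD, set per screening campaign, cut at about 16% in these data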;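 also: IDE supplied by intact live HEK cells; FP after avidin binding of uncleaved biotin substrate so inhibition keeps polarization high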
HDAC3 inhib: HDAC3 deacetylase inhibitors, primary screen, biochemical, fluorescence, cell-free homogeneous. AID 2718, 2010. inhibition, % at 8.3 µM. recombinant HDAC3, fluorogenic peptide/trypsin coupled. Histone deacetylase 3 (Homo sapiens), O15379. hit rate 0.15% among 320,000; in the data active = inhibition above about 26%, passing the limit was not always enough
IDE cell activ: human IDE activators in live cells, primary screen, fluorescence polarization, HEK cells, FAbeta-B substrate; Insulin-degrading enzyme (Homo sapiens), P14735; FAbeta-B cleavage; 0% vehicle, 100% cell-free pure enzyme wells; activation, % at 5.96 µM; hit rate 0.073% among 340,000;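 active = activation above the mean of all tested compounds plus 3 SD, set per screening campaign, cut at about 17% in these data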
LANA-H2A inh: blockers of LANA interaction with H2A/H2B – biochemical, FP readout, HTS, primary screen | cell-free LANA-H2A/H2B peptide, fluorescence polarization | inhibition, % (no concentration beside the values) | Protein LANA1 (Human herpesvirus 8 type P (isolate GK18)), Q9QR71 | hit rate 0.6% among 320,000; in the data active = inhibition mostly above about 10%, no sharp cut-off; inactive = mostly below about 6.7%
Target sequence (Q9QR71 whole entry, looked up): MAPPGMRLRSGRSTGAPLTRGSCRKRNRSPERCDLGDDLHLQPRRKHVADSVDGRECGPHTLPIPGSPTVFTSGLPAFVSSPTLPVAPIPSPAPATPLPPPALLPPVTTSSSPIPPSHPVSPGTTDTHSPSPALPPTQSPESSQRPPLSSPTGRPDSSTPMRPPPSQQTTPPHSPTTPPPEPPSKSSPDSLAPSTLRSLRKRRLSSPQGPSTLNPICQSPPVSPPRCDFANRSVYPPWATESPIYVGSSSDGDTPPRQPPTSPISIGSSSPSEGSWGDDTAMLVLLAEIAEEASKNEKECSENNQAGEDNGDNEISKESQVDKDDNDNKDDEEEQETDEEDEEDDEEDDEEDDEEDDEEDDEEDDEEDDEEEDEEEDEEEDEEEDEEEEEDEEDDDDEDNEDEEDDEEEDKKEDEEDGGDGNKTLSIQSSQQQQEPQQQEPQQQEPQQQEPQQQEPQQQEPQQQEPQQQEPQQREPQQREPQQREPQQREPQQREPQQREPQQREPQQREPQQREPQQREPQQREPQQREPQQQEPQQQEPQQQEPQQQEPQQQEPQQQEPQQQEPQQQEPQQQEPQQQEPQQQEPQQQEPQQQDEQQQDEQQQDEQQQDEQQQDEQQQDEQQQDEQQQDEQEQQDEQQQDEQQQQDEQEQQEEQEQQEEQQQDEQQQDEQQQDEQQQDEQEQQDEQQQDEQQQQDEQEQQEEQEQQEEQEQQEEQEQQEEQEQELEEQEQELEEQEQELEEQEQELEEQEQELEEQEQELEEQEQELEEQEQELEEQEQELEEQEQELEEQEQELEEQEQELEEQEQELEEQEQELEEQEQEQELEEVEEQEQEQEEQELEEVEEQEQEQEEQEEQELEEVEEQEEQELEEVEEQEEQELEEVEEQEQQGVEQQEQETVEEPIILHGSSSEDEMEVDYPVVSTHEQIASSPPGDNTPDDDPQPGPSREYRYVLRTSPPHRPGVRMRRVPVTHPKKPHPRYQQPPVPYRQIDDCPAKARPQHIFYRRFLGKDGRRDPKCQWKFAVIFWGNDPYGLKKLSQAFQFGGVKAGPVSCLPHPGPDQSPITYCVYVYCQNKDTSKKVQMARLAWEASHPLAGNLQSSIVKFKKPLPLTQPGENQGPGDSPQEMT
Hits are given with their value.

For CCC1CCCCN1S(=O)(=O)c1ccc(S(=O)(=O)N2CCN(S(=O)(=O)CC)CC2)cc1 (stereo not drawn) the results were IDE cell inh inactive, HDAC3 inhib inactive, IDE cell activ 18 and LANA-H2A inh inactive.
COCCN(CCOC)C(=O)c1ccc(NS(=O)(=O)c2ccc3[nH]c(=O)[nH]c3c2)cc1 was read as IDE cell inh inactive, HDAC3 inhib inactive, IDE cell activ inactive and LANA-H2A inh 33.
`Cn1cccc1/C=C1\SC(=S)N(NC(=O)c2ccccc2)C1=O` gave IDE cell inh inactive, HDAC3 inhib inactive, IDE cell activ inactive and LANA-H2A inh active.
`COc1cccc(Cl)c1NC(=O)N1CCN(c2ccnc3cc(Cl)ccc23)CC1` gave IDE cell inh 26, HDAC3 inhib inactive, IDE cell activ inactive and LANA-H2A inh 40.
For O=C1c2cccc3c(O)ccc(c23)C(=O)N1Cc1ccco1 the results were IDE cell activ 30.
Screening CCOC(=O)CSc1n[nH]c(NC(=O)c2ccccc2)n1 returned IDE cell inh inactive, HDAC3 inhib inconclusive, IDE cell activ inactive and LANA-H2A inh inactive.
Screening COc1cc(NC(=O)COc2cc3oc(=O)cc(C)c3cc2Cl)cc(OC)c1OC returned IDE cell inh inactive, HDAC3 inhib inactive, IDE cell activ inactive and LANA-H2A inh 15.
Screening CCN1CCN(CCNC(=O)c2ccc(/C=C3/Sc4ccccc4N(Cc4cccc(Cl)c4)C3=O)cc2)CC1 returned IDE cell inh inactive, HDAC3 inhib inactive, IDE cell activ 38 and LANA-H2A inh inactive.
Cc1nnc(NC(=O)CCC(=O)N2CCN(CCOc3cccc4ccccc34)CC2)s1 was read as IDE cell inh inactive, HDAC3 inhib inactive and LANA-H2A inh inactive.
For CC(=O)Oc1ccccc1-c1nc(C)nc(N(C)C(C)=O)n1 the results were IDE cell inh inactive, HDAC3 inhib inactive, IDE cell activ inactive and LANA-H2A inh 44.
CC(C)NC(=O)C1(N2C(=O)c3ccccc3C2=O)CCCC1 was read as IDE cell activ inactive.
Screening Cc1sc(NC(=O)CN2C(=O)NC3(CCCC3)C2=O)nc1-c1ccc(F)cc1 returned IDE cell inh inactive, HDAC3 inhib inactive, IDE cell activ inactive and LANA-H2A inh inactive.
Screening COc1ccc(C(=O)Nc2nc3ccccc3c(=O)[nH]2)cc1 returned IDE cell inh inactive, HDAC3 inhib inactive, IDE cell activ inactive and LANA-H2A inh 40.
CC(Sc1nnc(C2CC2)n1C1CC1)C(=O)Nc1cccc(S(=O)(=O)N2CCOCC2)c1 (stereo not drawn) was read as IDE cell inh inactive, HDAC3 inhib inactive, IDE cell activ inactive and LANA-H2A inh 18.
`COCC(C)n1c(SCC(=O)Nc2sccc2C(N)=O)nc2ccccc2c1=O` (stereo not drawn) gave IDE cell inh inactive, HDAC3 inhib inactive, IDE cell activ inactive and LANA-H2A inh inactive.
`O=C(Cc1cccs1)N1CCN=C1SCc1cccc(F)c1` gave IDE cell inh inactive, HDAC3 inhib inactive, IDE cell activ inactive and LANA-H2A inh inactive.
CNc1ccc2c3c(cccc13)C(=O)N(C)C2=O was read as IDE cell inh inactive, HDAC3 inhib inactive, IDE cell activ 59 and LANA-H2A inh 88.
`Cc1c(C(=O)O)sc2nc3n(c(=O)c12)CCC(C)CC3` (stereo not drawn) gave IDE cell inh inactive, HDAC3 inhib inactive, IDE cell activ inactive and LANA-H2A inh 20.
Screening Cc1cc(N2CCN(C(=O)/C=C/C(=O)O)CC2)c2ccccc2n1 returned IDE cell inh inactive, HDAC3 inhib inactive, IDE cell activ inactive and LANA-H2A inh inactive.
COc1ccc2nc(NC(=O)CSC(C)C(=O)Nc3cc(C)on3)sc2c1 (stereo not drawn) was read as IDE cell inh inactive, HDAC3 inhib inactive, IDE cell activ inactive and LANA-H2A inh 17.
CC1CN(C(=O)CCC(=O)NCc2ccccc2Cl)c2ccccc2S1 (stereo not drawn) was read as IDE cell inh inactive, HDAC3 inhib inactive, IDE cell activ inactive and LANA-H2A inh inactive.
`Cc1cc(=O)[nH]c(N)n1` gave IDE cell inh inactive, HDAC3 inhib inactive, IDE cell activ inactive and LANA-H2A inh 13.
Screening CSc1ncccc1C(=O)N1CCCC(CCC(=O)NCc2ccc(F)c(F)c2)C1 (stereo not drawn) returned IDE cell inh inactive, HDAC3 inhib inactive, IDE cell activ inactive and LANA-H2A inh 14.
`COc1ccc(NC(=O)CSc2cn[nH]n2)c(OC)c1` gave IDE cell inh inactive, HDAC3 inhib inactive, IDE cell activ inactive and LANA-H2A inh 34.
For C[C@]12CC[C@@H]3c4ccc(O)cc4CC[C@H]3[C@@H]1CC[C@@H]2O the results were IDE cell inh inactive, HDAC3 inhib inactive, IDE cell activ inactive and LANA-H2A inh inactive.
Screening COc1cc(C(=O)Nc2ccc3nc(N4CCOCC4)sc3c2)cc(OC)c1OC returned IDE cell inh inactive, HDAC3 inhib inactive, IDE cell activ inactive and LANA-H2A inh 37.4.
For CC(=O)Oc1ccc(N2C(=O)C3C4C=CC(C5CC45)C3C2=O)cc1[N+](=O)[O-] (stereo not drawn) the results were IDE cell inh inactive, HDAC3 inhib inactive, IDE cell activ inactive and LANA-H2A inh inactive.
Screening O=C(Nc1ccc(-n2cnnn2)cc1)C1CCCN1C(=O)NC1CCCCC1 (stereo not drawn) returned IDE cell inh inactive, HDAC3 inhib inactive, IDE cell activ inactive and LANA-H2A inh inactive.
CCOC(=O)CSc1n[nH]c(NC(=O)c2ccc(F)cc2)n1 was read as IDE cell inh inactive, HDAC3 inhib 50, IDE cell activ inactive and LANA-H2A inh inactive.
COc1cc(/C=C/C(=O)OC(C)C(=O)Nc2c(C)n(C)n(-c3ccccc3)c2=O)ccc1O (stereo not drawn) was read as IDE cell inh inactive, HDAC3 inhib inactive, IDE cell activ inactive and LANA-H2A inh 119.
`COc1ccc(/C=C/C(=O)Nc2nnc(C(C)C)s2)cc1OC` gave IDE cell inh inactive, HDAC3 inhib inactive and LANA-H2A inh 20.
`Cc1ccc(C)c(N2CCN(C(=O)CCc3nc(-c4ccc(F)cc4)no3)CC2)c1` gave IDE cell activ inactive.
Screening COc1ccc(S(=O)(=O)N2CCC(C(=O)NC3CCCC3)CC2)cc1OC returned HDAC3 inhib inactive, IDE cell activ inactive and LANA-H2A inh 16.
`COc1ccc(-c2sc3ccccc3c2-c2ccc(O)cc2)cc1` gave IDE cell inh inactive, HDAC3 inhib inactive, IDE cell activ inactive and LANA-H2A inh inactive.
Screening CCOc1ccc(C2/C(=C(\O)c3ccc4c(c3)OCCO4)C(=O)C(=O)N2CCN2CCOCC2)cc1OC (stereo not drawn) returned HDAC3 inhib inactive, IDE cell activ inactive and LANA-H2A inh inactive.
For Cc1cc2oc(C(=O)Nc3ccc(S(=O)(=O)Nc4nccs4)cc3)cc(=O)c2cc1Cl the results were IDE cell inh inactive, HDAC3 inhib inactive, IDE cell activ inactive and LANA-H2A inh inactive.
Screening CC1CN(C(=O)CCC(=O)NCc2ccccc2)c2ccccc2O1 (stereo not drawn) returned IDE cell inh inactive, HDAC3 inhib inactive, IDE cell activ inactive and LANA-H2A inh inactive.
COc1cc(/C=C(/C#N)c2nc3ccccc3[nH]2)ccc1OCC(=O)Nc1ccccc1C was read as IDE cell inh inactive, HDAC3 inhib inactive, IDE cell activ inactive and LANA-H2A inh inactive.
